Source: PubChem BioAssay (Tox21)
Several values for one entry are separate records, joined by “and”; a condition that tells them apart may be missing. Identical values can stand only once. Records with an inconclusive call do not appear. Activity calls are given as the source filed them. Calls follow the shape of the dose curve; as a rule, active = well fitted activation curve with a large enough effect in the repeat runs; inconclusive = weak or mixed curves; inactive = flat fitted curve, though single readings scatter.

Experiment: Caspase-3/7 induction in HepG2 cells by small molecules, qHTS assay (AID 1346978); also: nearly all actives have a fitted effect of over 15% in size
Settings: HepG2 caspase-3/7 activation, Caspase-Glo luminescence, 17 h; series mostly up to 92.4 µM; caspase activation: at the top concentration
From the text: National Center for Advancing Translational Sciences [NCATS] NIH Chemical Genomics Center [NCGC] U.S. Environmental Protection Agency [EPA] National Institutes of Environmental Health Sciences [NIEHS] National Toxicology Program [NTP] Assay overview: Apoptosis is a process of programmed cell death and plays a central role in the development of multicellular organisms. It is a highly regulated process and induces cell death by activating caspases, which are the members of cysteine aspartic acid-specific protease (caspase) family. Caspases involved in apoptosis are classified by their mechanism of action as initiator caspases (caspase-2, -8, -9 and -10) and executioner caspases (caspase-3, -6, and -7). Inhibition of apoptosis results in number of cancers, autoimmune diseases, inflammatory diseases and viral infection. To identify small molecule compounds that induce apoptosis, a homogeneous, luminescent Caspase-Glo 3/7 assay was used. Wild type HepG2 cells were used to screen Tox21 libraries for identifying caspase-3/7 activity inducers.
Assay Protocol Summary: HepG2 cells were dispensed at 2,000 per well in 5uL of culture medium into white solid bottom 1536-well plates (Corning Life Sciences, Corning, NY) using a Multidrop Combi (Thermo Scientific, Waltham, MA) dispenser. The assay plates were incubated at 37 C and 5% CO2 for 5hr, and then 23nL of compounds dissolved in DMSO and positive control were transferred using a Pintool station (Wako, San Diego, CA). The assay plates were incubated at 37C and 5% CO2 for 17hr. For caspase-3/7 activity read, 4uL of Caspase-Glo 3/7 reagent (Promega Corporation, Madison, WI) was added to each well of the assay plates using Flying Reagent Dispenser (FRD, Aurora Discovery, San Diego, CA) and incubated the assay plates at room temperature for 30min. The luminescence signal was quantified using a ViewLux plate reader (Perkin Elmer, Shelton, CT).
% is scaled to controls: 0 for no effect and ±100 for the full control effect; potency is read from the fitted curve at half-maximal effect.

Row | SMILES | caspase activation | Potency
1 | CC(C)(C)C1CCC(=O)CC1 | -0.129% (inactive) | –
2 | [Cu+] | -2.7% (inactive) | –
3 | CN(C)C(=O)COC(=O)Cc1ccc(OC(=O)c2ccc(N=C(N)N)cc2)cc1 | 0.452% [at 42.5 µM] (inactive) | –
4 | COC(=O)c1ccccc1C | -2.44% (inactive) | –
5 | Cc1ccc(N/N=c2\c(=O)cc/c(=N\Nc3ccc(S(=O)(=O)O)cc3)c2=O)c(C)c1 | -8.15% (inactive) | –
6 | CC1(C)CC(O)CC(C)(C)N1 | 0.422% (inactive) | –
7 | C=CC(=O)OCCOC(=O)C=C | -1.21% (inactive) | –
8 | CN(C)c1ccc(C(=C2C=CC(=[N+](C)C)C=C2)c2ccc(N(C)C)cc2)cc1 | – | 19.2 µM (active) and 27.3 µM (active) and 26.6 µM (active)
9 | OC[C@H]1O[C@H](O[C@H]2O[C@H](CO)[C@@H](O)[C@H](O)[C@H]2O)[C@H](O)[C@@H](O)[C@@H]1O | -0.17% (inactive) | –
10 | CCCCCC(C)OC(=O)COc1ccc(Cl)c2cccnc12 (stereo not given) | 0.71% (inactive) | –
11 | CC(=O)OCC=C(C)C | 0.262% [at 42.5 µM] (inactive) | –
12 | O=C(Oc1ccccc1)Oc1ccccc1 | 0.679% (inactive) | –
13 | COC(=O)C1=C(C)NC(C)=C(C(=O)OCCN2CCN(C(c3ccccc3)c3ccccc3)CC2)C1c1cccc([N+](=O)[O-])c1 (stereo not given) | -0.788% [at 42.5 µM] (inactive) | –
14 | FC(F)(F)c1cccc(Cl)c1 | 0.411% (inactive) | –
15 | O=C(O)O | 0.0124% [at 8.39 µM] (inactive) | –
16 | CCC(=O)C(=O)CC | 0.0766% (inactive) | –
17 | CCC(C)n1ncn(-c2ccc(N3CCN(c4ccc(OC[C@H]5CO[C@](Cn6cncn6)(c6ccc(Cl)cc6Cl)O5)cc4)CC3)cc2)c1=O (stereo not given in full) | -3.06% [at 42.5 µM] (inactive) | –
18 | ClCCl | 0.145% (inactive) | –
19 | CN1CCN(Cc2cc(-c3ccc4[nH]c(=O)oc4c3)co2)[C@@H](c2ccc(F)cc2)C1 | 4.52% (inactive) | –
20 | CCCCCCCCCCOC(=O)c1ccccc1C(=O)OCCCCCCCC | 0.213% (inactive) | –

Row | SMILES | caspase activation | Potency
21 | CCN1C(=O)c2ccccc2C1Nc1ccc(OCCN2CCCCC2)cc1 (stereo not given) | -0.0066% [at 42.5 µM] (inactive) | –
22 | Clc1ccnc(Cl)n1 | 1.82% (inactive) | –
23 | O=C(O)Cc1ccc2c(c1)C(=O)c1ccccc1CO2 | -1.59% [at 42.5 µM] (inactive) | –
24 | c1ccc(SSc2ccccc2)cc1 | 0.5% (inactive) | –
25 | Nc1ccc(C(=O)O)c(O)c1 | -0.34% [at 42.5 µM] (inactive) | –
26 | Cc1ccc(-c2ccccc2)cc1 | 0.234% (inactive) | –
27 | CC(C)CCOC(=O)/C=C/c1ccccc1 | -0.906% (inactive) | –
28 | CCCCCCCCCCC[C@@H](C[C@@H]1OC(=O)[C@H]1CCCCCC)OC(=O)[C@H](CC(C)C)NC=O | -0.241% [at 42.5 µM] (inactive) | –
29 | O=c1[nH]c(=O)n([C@H]2C[C@H](O)[C@@H](CO)O2)cc1F | 3.1% [at 42.5 µM] (inactive) | –
30 | CC(=O)c1ccc(C(C)=O)cc1 | 0.325% (inactive) | –
31 | Nc1nc2c(ncn2COCCO)c(=O)[nH]1 | 0.0154% [at 42.5 µM] (inactive) | –
32 | Cl[Si](Cl)(c1ccccc1)c1ccccc1 | 0.255% (inactive) | –
33 | NC[C@H]1O[C@H](O[C@H]2[C@H](O[C@@H]3O[C@H](CO)[C@@H](O)[C@H]3O)C(O)[C@H](N)C[C@@H]2N)[C@H](N)[C@@H](O)[C@@H]1O (stereo not given in full) | -1.04% [at 8.39 µM] (inactive) | –
34 | Cc1c(C)c2c(c(C)c1OC(=O)c1cccnc1)CC[C@@](C)(CCC[C@H](C)CCC[C@H](C)CCCC(C)C)O2 | -1.47% [at 42.5 µM] (inactive) | –
35 | Cc1cc(=O)oc2cc(O)cc(O)c12 | 0.0872% (inactive) | –
36 | CCc1ccc(Br)cc1 | 0.128% (inactive) | –
37 | O=C1CCCCCCCCCCCCCCCO1 | 0.843% (inactive) | –
38 | COc1cc(S(=O)(=O)O)c(C)cc1N=Nc1c(O)ccc2cc(S(=O)(=O)O)ccc12 | -3.98% (inactive) | –
39 | CCC(CC)C(C)CCOC(C)=O (stereo not given) | 0.0457% (inactive) | –
40 | C#C[C@]1(OC(C)=O)CC[C@H]2[C@@H]3CCC4=C/C(=N/O)CC[C@@H]4[C@H]3CC[C@@]21CC | 11% [at 42.5 µM] (inactive) | –
